Results: PubChem BioAssay (NCI)
About 83,000 compounds went through this panel and 20% of them were active in at least one assay; those are over-represented in the sample as a whole.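 Cell lines were cultured in 96-well plates, exposed to a single compound concentration, and assessed for percent growth 48 hours later.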 Values without a mark were called inactive. Active and inactive are the calls of the source. Rule for the calls: active = growth percent below 10; inactive = the rest.

What follows are molecules tested on NCI-H522 lung (assay: NCI-60 one-dose screen, 48 h (100 = growth as untreated, 0 = no growth, -100 = all killed)). Conditions: 10 µM unless noted.

Going from `CCC(CC)N1C(=O)/C(=c2\sc3n(c2=O)NC2C(N=3)N(CC)C(=O)N2CC)c2ccccc21` (stereo not drawn) to `Cc1c(Cl)cccc1S(=O)(=O)Nc1ccc2c(c1)C(=O)N(C1CCC(=O)NC1=O)C2=O` (stereo not drawn), the growth rises from 62.7% to 94.2%.

First: CN1CCN(c2ccc(/C=N/Nc3nc4ccccc4c(=O)n3-c3ccccc3)cc2)CC1
Second: COc1ccc(Oc2ccc(/C=N/NC(=O)CSc3nc4ccccc4c(=O)n3-c3ccc(Cl)cc3)cc2)cc1
The growth of the first is higher: 93% for the first, 51.3% for the second.

Compared with `CC1=NC2=NC(=O)/C(=C3/N=C(C)C=C(c4ccccc4)N3N)NN2C(c2ccccc2)=C1`, `CS(=O)(=O)Nc1cc(-c2ccc3ncc(C#N)c(NCc4ccccc4O)c3c2)cnc1Cl` is lower in growth: 97.9% for the first, 12.8% for the second.

Compared with `Nc1ncc(-c2ccc3ncnc(N4CCc5cc(F)c(F)cc54)c3c2)cn1`, `O=C(NNc1nc2cc(F)c(F)cc2n2cccc12)c1cnccn1` is lower in growth: 34% for the first, 13.4% for the second.

Going from `CC(=O)C1=C(C)NC(NN)=NC1c1cccc(Cl)c1` (stereo not drawn) to `COc1cc(C2N=C(NNc3ccccc3)NC(C)=C2C(C)=O)ccc1O` (stereo not drawn), the growth falls from 97.9% to 78.5%.

Going from `NC(N)=Nc1ccc(Oc2cccc(NC(N)=Nc3ccc(Br)cc3)c2)cn1` to `C=CCn1c(SCC(=O)Nc2ccc(C(=O)/C=C/c3ccc(Cl)cc3)cc2)nnc1-c1c[nH]c2ccccc12`, the growth rises from 46.9% to 73.4%.

Going from `CCOC(=O)C1=NNC(c2ccc(Cl)cc2)C1C(=O)N1C(=S)NC(=O)C1CC(C)C` (stereo not drawn) to `CC(=O)N1C(=S)NC(=O)C1CC(C)C` (stereo not drawn), the growth rises from 88.4% to 94.9%.

First: CC/C(=C/c1c(O)cccc1OC)c1ccc2c(OC)cccc2[o+]1
Second: COc1cc(/C=C2\C(=O)Nc3ccccc32)ccc1OCc1ccc(Cl)cc1
The growth of the first is lower: 93.2% for the first, 95.8% for the second.

Going from `COc1c(N2CC3CCCNC3C2)c(F)cc2c(=O)c(C(=O)N/N=C/c3ccc(F)cc3)cn(C3CC3)c12` (stereo not drawn) to `COc1c(N2CC3CCCNC3C2)c(F)cc2c(=O)c(C(=O)N/N=C/c3c[nH]c4ccccc34)cn(C3CC3)c12` (stereo not drawn), the growth rises from 94.1% to 107%.

Compared with `CCCCCc1ccc(S(=O)(=O)Nc2cccc(-c3csc(NC(=O)CNCCN(C)C)n3)c2)cc1`, `CCCCCc1ccc(S(=O)(=O)Nc2cccc(-c3csc(NC(=O)CN4CCN(C)CC4)n3)c2)cc1` is lower in growth: 91% for the first, 89.5% for the second.

Compared with `CCCCCc1ccc(S(=O)(=O)Nc2cccc(-c3csc(NC(=O)CCCCCN4CCN(CCO)CC4)n3)c2)cc1`, `CCCCCc1ccc(S(=O)(=O)Nc2cccc(-c3csc(NC(=O)CCCCCN4CCN(C)CC4)n3)c2)cc1` is lower in growth: 77.2% for the first, 64.3% for the second.

Compared with `COc1cc2oc(-c3cccc(NC(=O)c4cc(N)ccc4Cl)c3)cc(=O)c2c(OC)c1OC`, `COc1ccc(Cn2cc3c(c2-c2cc(OC)c(OC)c(OC)c2)CCc2c(CN4CCCC4)noc2-3)cc1` is lower in growth: 101% for the first, 28.2% for the second.

Compared with `CCCCCc1ccc(S(=O)(=O)Nc2cccc(-c3csc(NCCN4CCN(C)CC4)n3)c2)cc1`, `CC(C)C[C@@H]1N[C@@]2(C(=O)Nc3ccccc32)[C@@H](c2ccc(F)cc2)[C@@H]1C(=O)c1ccc(O)cc1` is lower in growth: 90.2% for the first, 79.6% for the second.

For `COC(=O)C1(C)CCC[C@]2(C)[C@H]3C[C@H]4C(C(C)C)=C[C@]3(CC[C@@H]12)[C@H]1[C@@H]4[C@@H](OC(=O)c2ccco2)CC[C@@H]1OC(=O)c1ccco1` (stereo partly drawn), the growth was 99.6%.

For `COc1ccc2c(c1)Oc1nc(N)c(C#N)c(N)c1C2Sc1ccc(C)cc1` (stereo not drawn), the growth was -51.5% (active).
With `O=C(NNc1nc2cc(F)ccc2n2c(CO)ccc12)c1cnccn1` the growth was 2.58% (active).
`Cn1ccnc1C(=O)/C=C/c1ccc(CNC(=O)c2ccc(Cl)cc2)cc1` was tested, and the growth was 7.07% (active).
`CN(C)CCNC(=O)c1ccc(-c2nc3ccc4[nH]ncc4c3c3c2CCC3)cc1` was tested, and the growth was -40.6% (active).
In the case of `C=C(C=O)[C@@H]1CC[C@]2(COC(C)=O)CC[C@]3(C)C(CC[C@@H]4[C@@]5(C)CC[C@H](OC(C)=O)C(C)(C)[C@@H]5CC[C@]43C)[C@@H]12` (stereo partly drawn), the growth is reported as -35.5% (active).
For `CCC1=Cc2cc(OC)ccc2OC12C=Cc1cc(OC)ccc1O2` (stereo not drawn), the growth was -23.9% (active).
With `N#Cc1cnc2ccc(-c3cnc4[nH]ncc4c3)cc2c1N1CCc2cc(F)c(Cl)cc21` the growth was 1.37% (active).
With `O=C(NNc1nc2cc(F)cc(F)c2n2cccc12)c1cnccn1` the growth was 0.755% (active).
For `O=C(CNc1nc(-c2cccc([N+](=O)[O-])c2)cs1)Nc1cccc([N+](=O)[O-])c1`, the growth was -36.2% (active).
With `CC(Nc1c(C#N)cnc2ccc(-c3cnc(N)nc3)cc12)c1ccccc1` (stereo not drawn) the growth was 7.27% (active).
With `O=C(NCc1ncc[nH]1)c1ccc(-c2nc3ccc4[nH]ncc4c3c3c2CCCC3)cc1` the growth was -65% (active).
